Measurements published in the supplement of paper PMC13392028.
Whole data set: some 4,100 sequences, median “RBNS R-value (6-mer enrichment in protein-bound RNA vs input library)” near 0.99, cut for the highest 2% near 1.4. The entries come from a sample that favours the highest values as a whole.

Test system: PfIESI-1 RRM domain (Plasmodium falciparum ortholog aa 875-1232, GST fusion)
Experiment: RBNS R-value (6-mer enrichment in protein-bound RNA vs input library) (ratio); higher = stronger binding preference; the methods of the paper give 50 / 100 / 500 nM protein instead
Method in brief: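 The R-value, taken from the Burge lab pipeline, gives the enrichment of each motif in bound RNA relative to the input library. Motifs were 6-mers, and data come from one replicate. GST-tagged RNA-recognition-motif regions of orthologues from three Plasmodium species, made in E. coli and purified, were mixed at room temperature with a random 40-mer in vitro transcribed RNA library. Complexes were pulled down on glutathione magnetic agarose beads, washed three times, and bound and input RNA were reverse transcribed and sequenced on a MiSeq.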

In the case of GAGAAG, the “RBNS R-value” (protein concentration: 250 nM) is reported as 1.33, the “RBNS R-value” (protein concentration: 500 nM) is reported as 1.36 and the “RBNS R-value” (protein concentration: 1000 nM) is reported as 1.29.
For CUGAUA, the “RBNS R-value” (protein concentration: 250 nM) was 1.57, the “RBNS R-value” (protein concentration: 500 nM) was 1.71 and the “RBNS R-value” (protein concentration: 1000 nM) was 1.43.
With CCUUGA the “RBNS R-value” (protein concentration: 250 nM) was 1.46, the “RBNS R-value” (protein concentration: 500 nM) was 1.37 and the “RBNS R-value” (protein concentration: 1000 nM) was 1.32.
GUCCUC was tested, and the “RBNS R-value” (protein concentration: 250 nM) was 0.918, the “RBNS R-value” (protein concentration: 500 nM) was 0.874 and the “RBNS R-value” (protein concentration: 1000 nM) was 0.925.
In the case of UGACCG, the “RBNS R-value” (protein concentration: 250 nM) is reported as 1.04, the “RBNS R-value” (protein concentration: 500 nM) is reported as 1.02 and the “RBNS R-value” (protein concentration: 1000 nM) is reported as 1.07.
With CACCUA the “RBNS R-value” (protein concentration: 250 nM) was 1.09, the “RBNS R-value” (protein concentration: 500 nM) was 1.01 and the “RBNS R-value” (protein concentration: 1000 nM) was 1.01.
In the case of UGAUGC, the “RBNS R-value” (protein concentration: 250 nM) is reported as 2.31, the “RBNS R-value” (protein concentration: 500 nM) is reported as 2.42 and the “RBNS R-value” (protein concentration: 1000 nM) is reported as 1.91.
In the case of UACCCA, the “RBNS R-value” (protein concentration: 250 nM) is reported as 1.07, the “RBNS R-value” (protein concentration: 500 nM) is reported as 1.01 and the “RBNS R-value” (protein concentration: 1000 nM) is reported as 1.01.
With CGUAAA the “RBNS R-value” (protein concentration: 250 nM) was 0.871, the “RBNS R-value” (protein concentration: 500 nM) was 0.956 and the “RBNS R-value” (protein concentration: 1000 nM) was 0.929.
With AGAGAC the “RBNS R-value” (protein concentration: 250 nM) was 1.18, the “RBNS R-value” (protein concentration: 500 nM) was 1.21 and the “RBNS R-value” (protein concentration: 1000 nM) was 1.17.
In the case of AAUGGG, the “RBNS R-value” (protein concentration: 250 nM) is reported as 1.03, the “RBNS R-value” (protein concentration: 500 nM) is reported as 1.06 and the “RBNS R-value” (protein concentration: 1000 nM) is reported as 1.03.
CAUGGC was tested, and the “RBNS R-value” (protein concentration: 250 nM) was 1.03, the “RBNS R-value” (protein concentration: 500 nM) was 0.999 and the “RBNS R-value” (protein concentration: 1000 nM) was 1.03.
With UAUUCA the “RBNS R-value” (protein concentration: 250 nM) was 0.803, the “RBNS R-value” (protein concentration: 500 nM) was 0.794 and the “RBNS R-value” (protein concentration: 1000 nM) was 0.796.
With UGUCAC the “RBNS R-value” (protein concentration: 250 nM) was 0.945, the “RBNS R-value” (protein concentration: 500 nM) was 0.963 and the “RBNS R-value” (protein concentration: 1000 nM) was 0.96.
For CGGAUG, the “RBNS R-value” (protein concentration: 250 nM) was 1.03, the “RBNS R-value” (protein concentration: 500 nM) was 0.978 and the “RBNS R-value” (protein concentration: 1000 nM) was 1.02.
In the case of AUGGCA, the “RBNS R-value” (protein concentration: 250 nM) is reported as 1.28, the “RBNS R-value” (protein concentration: 500 nM) is reported as 1.26 and the “RBNS R-value” (protein concentration: 1000 nM) is reported as 1.16.
In the case of CCAACU, the “RBNS R-value” (protein concentration: 250 nM) is reported as 0.966, the “RBNS R-value” (protein concentration: 500 nM) is reported as 0.921 and the “RBNS R-value” (protein concentration: 1000 nM) is reported as 0.933.
CUCGAG was tested, and the “RBNS R-value” (protein concentration: 250 nM) was 1.38, the “RBNS R-value” (protein concentration: 500 nM) was 1.28 and the “RBNS R-value” (protein concentration: 1000 nM) was 1.27.
In the case of CCUUGU, the “RBNS R-value” (protein concentration: 250 nM) is reported as 0.991, the “RBNS R-value” (protein concentration: 500 nM) is reported as 0.946 and the “RBNS R-value” (protein concentration: 1000 nM) is reported as 0.954.
In the case of ACCUGC, the “RBNS R-value” (protein concentration: 250 nM) is reported as 1.09, the “RBNS R-value” (protein concentration: 500 nM) is reported as 1.03 and the “RBNS R-value” (protein concentration: 1000 nM) is reported as 1.07.
In the case of GGGACU, the “RBNS R-value” (protein concentration: 250 nM) is reported as 1, the “RBNS R-value” (protein concentration: 500 nM) is reported as 0.984 and the “RBNS R-value” (protein concentration: 1000 nM) is reported as 1.02.
With GAUUUG the “RBNS R-value” (protein concentration: 250 nM) was 1.88, the “RBNS R-value” (protein concentration: 500 nM) was 1.94 and the “RBNS R-value” (protein concentration: 1000 nM) was 1.51.
In the case of UCCUGU, the “RBNS R-value” (protein concentration: 250 nM) is reported as 0.873, the “RBNS R-value” (protein concentration: 500 nM) is reported as 0.838 and the “RBNS R-value” (protein concentration: 1000 nM) is reported as 0.868.
In the case of CUAUCU, the “RBNS R-value” (protein concentration: 250 nM) is reported as 0.826, the “RBNS R-value” (protein concentration: 500 nM) is reported as 0.759 and the “RBNS R-value” (protein concentration: 1000 nM) is reported as 0.772.
In the case of AUUUGA, the “RBNS R-value” (protein concentration: 250 nM) is reported as 1.45, the “RBNS R-value” (protein concentration: 500 nM) is reported as 1.59 and the “RBNS R-value” (protein concentration: 1000 nM) is reported as 1.34.
GUAAUA was tested, and the “RBNS R-value” (protein concentration: 250 nM) was 0.77, the “RBNS R-value” (protein concentration: 500 nM) was 0.864 and the “RBNS R-value” (protein concentration: 1000 nM) was 0.803.
In the case of CUUGAC, the “RBNS R-value” (protein concentration: 250 nM) is reported as 1.28, the “RBNS R-value” (protein concentration: 500 nM) is reported as 1.19 and the “RBNS R-value” (protein concentration: 1000 nM) is reported as 1.22.
UACCGC was tested, and the “RBNS R-value” (protein concentration: 250 nM) was 0.938, the “RBNS R-value” (protein concentration: 500 nM) was 0.867 and the “RBNS R-value” (protein concentration: 1000 nM) was 0.916.
UUGAGA was tested, and the “RBNS R-value” (protein concentration: 250 nM) was 1.19, the “RBNS R-value” (protein concentration: 500 nM) was 1.22 and the “RBNS R-value” (protein concentration: 1000 nM) was 1.18.
For UGUGAC, the “RBNS R-value” (protein concentration: 250 nM) was 0.993, the “RBNS R-value” (protein concentration: 500 nM) was 0.99 and the “RBNS R-value” (protein concentration: 1000 nM) was 0.972.
With GAUAGA the “RBNS R-value” (protein concentration: 250 nM) was 1.21, the “RBNS R-value” (protein concentration: 500 nM) was 1.3 and the “RBNS R-value” (protein concentration: 1000 nM) was 1.18.
GAUAAC was tested, and the “RBNS R-value” (protein concentration: 250 nM) was 1.16, the “RBNS R-value” (protein concentration: 500 nM) was 1.26 and the “RBNS R-value” (protein concentration: 1000 nM) was 1.15.
With UCUUGA the “RBNS R-value” (protein concentration: 250 nM) was 1.3, the “RBNS R-value” (protein concentration: 500 nM) was 1.32 and the “RBNS R-value” (protein concentration: 1000 nM) was 1.25.
For AGAUAA, the “RBNS R-value” (protein concentration: 250 nM) was 0.975, the “RBNS R-value” (protein concentration: 500 nM) was 1.11 and the “RBNS R-value” (protein concentration: 1000 nM) was 1.02.
UUGAUU was tested, and the “RBNS R-value” (protein concentration: 250 nM) was 2.69, the “RBNS R-value” (protein concentration: 500 nM) was 2.96 and the “RBNS R-value” (protein concentration: 1000 nM) was 2.18.
UACCCG was tested, and the “RBNS R-value” (protein concentration: 250 nM) was 1.3, the “RBNS R-value” (protein concentration: 500 nM) was 1.16 and the “RBNS R-value” (protein concentration: 1000 nM) was 1.2.
For GGUCUU, the “RBNS R-value” (protein concentration: 250 nM) was 0.91, the “RBNS R-value” (protein concentration: 500 nM) was 0.864 and the “RBNS R-value” (protein concentration: 1000 nM) was 0.932.
UCGGCU was tested, and the “RBNS R-value” (protein concentration: 250 nM) was 0.925, the “RBNS R-value” (protein concentration: 500 nM) was 0.885 and the “RBNS R-value” (protein concentration: 1000 nM) was 0.937.
ACCCGC was tested, and the “RBNS R-value” (protein concentration: 250 nM) was 1.29, the “RBNS R-value” (protein concentration: 500 nM) was 1.17 and the “RBNS R-value” (protein concentration: 1000 nM) was 1.23.
AAUUCU was tested, and the “RBNS R-value” (protein concentration: 250 nM) was 1.01, the “RBNS R-value” (protein concentration: 500 nM) was 1.07 and the “RBNS R-value” (protein concentration: 1000 nM) was 1.06.
